Most compounds without a hit are left out; they make up all but 11% or so of the library.
AMA1-RON2 inh: AMA1-RON2 (P. falciparum) interaction inhibition | AID 720542 | 360,000 tested, 0.2% active | AlphaScreen AMA1-biotinylated RON2 peptide binding | Potency, µM (highest dose often 58.2 µM), for the others: top-dose activity change, negative = inhibition, actives largely listed as inhibitors;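 also: 0% = vehicle wells and -100% = peptide control; nearly all actives have a fitted effect of over 45% in size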
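AMA1 (3D7) with his tag at 25 nM final met compounds first, then biotinylated RON2 peptide at 25 nM; detection used donor plus acceptor beads, 10 µg/mL apiece, read by AlphaScreen after 30 min at room temperature.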
AmpC inh no detg: inhibitors of E. coli AmpC beta-lactamase without detergent; Potency, µM (titrated, usually from 57.1 µM), for the others: at the top dose activity change, negative = inhibition, actives largely listed as inhibitors; 330,000 tested, 0.52% active; P00811; AmpC nitrocefin hydrolysis, absorbance 480 nm, 0.0001% Triton;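 also: plate controls were no compound for no effect and no enzyme for full effect; nearly all actives have a fitted effect of over 20% in size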
Target sequence (P00811 whole entry, looked up): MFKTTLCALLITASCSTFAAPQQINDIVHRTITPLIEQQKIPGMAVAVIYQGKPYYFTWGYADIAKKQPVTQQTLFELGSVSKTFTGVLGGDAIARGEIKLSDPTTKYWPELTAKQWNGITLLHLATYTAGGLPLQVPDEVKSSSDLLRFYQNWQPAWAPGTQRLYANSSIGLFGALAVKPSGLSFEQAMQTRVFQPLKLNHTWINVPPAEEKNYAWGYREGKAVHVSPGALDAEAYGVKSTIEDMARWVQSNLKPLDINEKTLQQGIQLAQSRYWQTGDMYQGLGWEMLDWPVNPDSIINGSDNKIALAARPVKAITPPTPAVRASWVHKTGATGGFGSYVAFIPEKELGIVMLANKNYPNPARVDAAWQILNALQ
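20 mM phosphate pH 7.0 + 0.01% (detergent screen) or 0.0001% Triton X-100; 5.3 nM AmpC reagent; cpd preinc 15 min RT; nitrocefin (800 uM stock) to start; A480 q20 s × 4 min; Activity was normalised to no-enzyme and no-compound control wells.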
Pf growth 48h: P. falciparum growth inhibition at 48 hours (one generation) | P. falciparum luciferase growth in erythrocytes, 48 h | Potency, µM (highest dose often 28.7 µM), without a hit: top-dose activity change, negative = inhibition, hits mostly inhibitors | 310,000 tested, 5.9% active | AID 504832
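A one-generation exposure of luciferase-tagged malaria parasites in RPMI 1640/Albumax erythrocyte culture, 37 C and 5% CO2. Inhibition is inferred from decreased luminescence after adding detection reagent.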
Pf growth 96h: P. falciparum growth inhibition at 96 hour, primary screen for plastid delayed-death inhibitors | P. falciparum luciferase reporter growth, 96 h | Potency, µM (series often up to 28.7 µM), for the others: top-dose activity change, negative = inhibition, most hits filed as inhibitors | 320,000 tested, 6.9% active
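Erythrocytes infected with luciferase-expressing P. falciparum were dispensed at 2% hematocrit and 0.05% parasitemia (final), then incubated with compounds 96 hours at 37 C in 5% CO2. Luminescence after detection reagent addition reported growth.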
AmpC detergent: inhibitors of E. coli AmpC beta-lactamase with detergent. AmpC hydrolysis of nitrocefin, absorbance 480 nm, 0.01% Triton. Potency, µM (top dose mostly 114 µM), for inactives: at the highest dose activity change, negative = inhibition, most hits filed as inhibitors. 370,000 tested, 0.041% active;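 also: 0% = no-compound wells and -100% = no-enzyme wells; nearly all actives have a fitted effect of over 25% in size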
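AmpC (5.3 nM in the dispensed reagent) in 20 mM phosphate pH 7.0 with 0.01% (detergent screen) or 0.0001% Triton X-100 was preincubated with compounds for 15 min at room temperature. Nitrocefin was then added from an 800 uM solution, and hydrolysis was followed at 480 nm.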
HCV inh: inhibitors of hepatitis C virus infection; Huh7.5.1 HCVcc-Cre infection, luciferase reporter, 44 h; Potency, µM (titrated, usually from 41.8 µM), without a hit: at the top dose activity change, negative = inhibition, actives largely listed as inhibitors; 340,000 tested, 3.4% active
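Cells (1,000/well) were plated 4 h before compound, then infected with HCVcc-Cre virus (~0.5 moi). After 44 h further culture, infection was read as luciferase luminescence following a 15 min substrate incubation at room temperature.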
An asterisk follows results filed as active; ? = inconclusive; nt = not tested or not shown; [ ] = another dose, or the depositor's remark. Calls follow the shape of the dose curve; as a rule, active = well fitted curve in the direction sought with a large enough effect; inconclusive = small, poorly fitted or top-dose-only effect, or another doubt; inactive = no such curve, though single readings can be large; an effect the other way counts as inactive or inconclusive. Unless noted, % is scaled to controls: 0 for no effect and ±100 for the full control effect; potency is read from the fitted curve at half-maximal effect.

SMILES	AMA1-RON2 inh	AmpC inh no detg	Pf growth 48h	Pf growth 96h	AmpC detergent	HCV inh
Oc1ccc(C2Nc3cccc4cccc(c34)N2)c(O)c1	18%	-36%	6.6µM*	1.5µM*	-1%	1%
Cc1cc(C(=O)NCc2ccccc2Cl)c2c(C)nn(-c3ccccc3)c2n1	nt	nt	nt	nt	21%	nt
Cc1ccc(C(=O)N2CC(=O)Nc3ccc(F)cc3C2c2ccccc2)cc1[N+](=O)[O-] (configuration not stated)	0%[2.32 µM]	-5%	9.3µM*	?	-2%	2%
COc1ccc(NC(=O)CN(c2ccc(C)cc2)S(=O)(=O)c2cccs2)cc1	nt	nt	nt	nt	5%	nt
Cc1ccc(C(=O)N2CCC(C(=O)c3ccc(F)cc3)CC2)cc1	4%	nt	nt	nt	nt	?
CCOC(=O)c1cc(C)n(CC2CCC(C(=O)Nc3ccccc3OC)CC2)c1C (configuration not stated)	nt	nt	nt	nt	25%	nt
CC(Cc1ccccc1)NC(=O)c1ccc(N)cc1 (configuration not stated)	2%	-12%	102%	12µM*	-16%	16%
O=C(NCc1ccccc1Cl)c1ccccc1NC(=O)c1nsc2ccccc12	nt	nt	nt	nt	21%	nt
Cc1cc(C)c(NC(=O)C2CC3CCC2C3)c(C)c1 (configuration not stated)	14%	-14%	10µM*	25%	1%	10%
COC(=O)C(N)Cc1ccc(Cl)cc1 (configuration not stated)	-1%	-12%	-5%	1%	-17%	12%
CC(=O)Nc1ccc(-c2csc(N/N=C\c3ccncc3)n2)cc1	54%	-33%	?	?	9%	?
COc1ccc(C(=O)/C=C2/c3ccccc3CC(C)(C)N2C)cc1	-17%	141%	27%	138%	-7%	nt
O=C(CCC1CCCN(C(=O)c2cncs2)C1)NCc1ccc(F)c(F)c1 (configuration not stated)	-7%	15%	46%	8.3µM*	-6%	19%
Cc1ccc(OCc2nc(-c3ccc(C(=O)N4CCN(c5cc(Cl)ccc5C)CC4)cc3)oc2C)cc1	nt	nt	nt	nt	18%	nt
Cn1c(=O)c2c(nc(CN3CCN(C(c4ccccc4)c4ccccc4)CC3)n2CCCO)n(C)c1=O	-5%	186%	2.9µM*	-5%	2%	-3%
COc1ccc(-n2c(=O)c3c4c(sc3n(CC(=O)NC3CCCC3)c2=O)CCCC4)c(OC)c1	1%	76%	-7%	15%	5%	2%
CC1=C(C(N)=O)C(c2ccc(C)cc2)n2nc(SCc3ccccc3)nc2N1 (configuration not stated)	nt	nt	nt	nt	-4%	nt
NNC(=O)c1nc[nH]c1C(=O)Nc1ccccc1	-25%	7%	25%	10µM*	1%	12%
CCC1CN(C(=O)N2CCC(C(=O)NCc3cccc(F)c3)CC2)c2ccccc2O1 (configuration not stated)	4%	139%	?	9.3µM*	-6%	?
CCC(NC(=S)NCc1ccc(F)cc1)c1ccccc1 (configuration not stated)	20%	-9%	6.6µM*	?	2%	?
CCCCCn1c(=O)[nH]c2cc(C(=O)Nc3ccc(OC)c(OC)c3)ccc2c1=O	nt	nt	nt	nt	-2%	nt
Cc1ccc(Cl)cc1NC(=O)CN1C(=O)CSc2ccc(S(=O)(=O)N3CCCC3)cc21	nt	nt	nt	nt	5%	nt
Cc1cc(C(=O)Nc2cnn(Cc3ccc(Cl)cc3Cl)c2)no1	-9%	-15%	4.1µM*	86%	?	-8%
COC(=O)c1c(-c2cc(OC)cc(OC)c2)sc2ccc(OC)cc12	21%	37%	nt	nt	nt	13µM*
CCCSc1ccc(-c2nn(-c3ccccc3)cc2/C=C(/C#N)C(=O)NCCCOC)cc1	-28%	-13%	1%	3.7µM*	?	36%
SMILES	AMA1-RON2 inh	AmpC inh no detg	Pf growth 48h	Pf growth 96h	AmpC detergent	HCV inh
Cc1nc2sccn2c1-c1csc(NCc2ccccc2)n1	5%	-20%	13µM*	74%	-5%	11µM*
Cc1cc(C[n+]2ncsc2N)c2ncccc2c1	36%	-21%	-36%	-90%	8%	-19%
COc1ccc(NC(=O)Cn2c(=O)n(CCC(=O)NCc3ccccc3OC)c(=O)c3ccccc32)cc1Cl	nt	nt	nt	nt	27%	nt
COc1ccc(CCNCCN2CCOCC2)cc1	14µM*	-17%	12%	0%	-3%	-5%
O=C(/C=C/c1ccc(Cl)cc1)Nc1ccccc1N1CCOCC1	1%	-20%	34%	15µM*	-20%	17%
COc1cc(C2Nc3cccc4cccc(c34)N2)cc(OC)c1O	-5%	32µM*	-26%	0%	-3%	?
O=C(NCc1ccccn1)c1ccc(OC2CCN(Cc3ccccc3)CC2)cc1	-10%	6%	-5%	63%	1%	11%

Assay outcomes: PubChem, National Center for Advancing Translational Sciences (NCATS)
